Data from PubChem BioAssay.
Values without a mark were called inactive. Active and inactive are the calls of the source. Cut-off read from the data, not from the text of the source, unless noted: active = inhibition above about 36%; inactive = the rest.

Columns and labels:
[1] = tested on: transactivating tegument protein VP16 (Human herpesvirus 1); assay: compounds suppressing VP16-driven luciferase signal – cell-based, luminescence, single concentration, counter-screen for SRC2 inhibitor project (AID 652007); conditions: cell-based VP16 transactivation luciferase reporter, at 8.9 µM, stronger effect = higher value
[2] = target: Nuclear receptor coactivator 2 (Homo sapiens) (UniProt Q15596); assay: inhibition of GAL4-SRC2 driven luciferase expression – cell-based, luminescence, HEK293, triplicate, confirmation (AID 652008;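 active = mean inhibition above 46.5%, the solvent-only control mean plus 3 SD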;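 note: 0% = DMSO-treated cells and 100% = Gossypol at 36 µM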); conditions: HEK293 GAL4-SRC2 luciferase reporter, at 8.9 µM, stronger effect = higher value
Sequence of Nuclear receptor coactivator 2 (Homo sapiens) (Q15596 whole entry, looked up, the tested form may be a part): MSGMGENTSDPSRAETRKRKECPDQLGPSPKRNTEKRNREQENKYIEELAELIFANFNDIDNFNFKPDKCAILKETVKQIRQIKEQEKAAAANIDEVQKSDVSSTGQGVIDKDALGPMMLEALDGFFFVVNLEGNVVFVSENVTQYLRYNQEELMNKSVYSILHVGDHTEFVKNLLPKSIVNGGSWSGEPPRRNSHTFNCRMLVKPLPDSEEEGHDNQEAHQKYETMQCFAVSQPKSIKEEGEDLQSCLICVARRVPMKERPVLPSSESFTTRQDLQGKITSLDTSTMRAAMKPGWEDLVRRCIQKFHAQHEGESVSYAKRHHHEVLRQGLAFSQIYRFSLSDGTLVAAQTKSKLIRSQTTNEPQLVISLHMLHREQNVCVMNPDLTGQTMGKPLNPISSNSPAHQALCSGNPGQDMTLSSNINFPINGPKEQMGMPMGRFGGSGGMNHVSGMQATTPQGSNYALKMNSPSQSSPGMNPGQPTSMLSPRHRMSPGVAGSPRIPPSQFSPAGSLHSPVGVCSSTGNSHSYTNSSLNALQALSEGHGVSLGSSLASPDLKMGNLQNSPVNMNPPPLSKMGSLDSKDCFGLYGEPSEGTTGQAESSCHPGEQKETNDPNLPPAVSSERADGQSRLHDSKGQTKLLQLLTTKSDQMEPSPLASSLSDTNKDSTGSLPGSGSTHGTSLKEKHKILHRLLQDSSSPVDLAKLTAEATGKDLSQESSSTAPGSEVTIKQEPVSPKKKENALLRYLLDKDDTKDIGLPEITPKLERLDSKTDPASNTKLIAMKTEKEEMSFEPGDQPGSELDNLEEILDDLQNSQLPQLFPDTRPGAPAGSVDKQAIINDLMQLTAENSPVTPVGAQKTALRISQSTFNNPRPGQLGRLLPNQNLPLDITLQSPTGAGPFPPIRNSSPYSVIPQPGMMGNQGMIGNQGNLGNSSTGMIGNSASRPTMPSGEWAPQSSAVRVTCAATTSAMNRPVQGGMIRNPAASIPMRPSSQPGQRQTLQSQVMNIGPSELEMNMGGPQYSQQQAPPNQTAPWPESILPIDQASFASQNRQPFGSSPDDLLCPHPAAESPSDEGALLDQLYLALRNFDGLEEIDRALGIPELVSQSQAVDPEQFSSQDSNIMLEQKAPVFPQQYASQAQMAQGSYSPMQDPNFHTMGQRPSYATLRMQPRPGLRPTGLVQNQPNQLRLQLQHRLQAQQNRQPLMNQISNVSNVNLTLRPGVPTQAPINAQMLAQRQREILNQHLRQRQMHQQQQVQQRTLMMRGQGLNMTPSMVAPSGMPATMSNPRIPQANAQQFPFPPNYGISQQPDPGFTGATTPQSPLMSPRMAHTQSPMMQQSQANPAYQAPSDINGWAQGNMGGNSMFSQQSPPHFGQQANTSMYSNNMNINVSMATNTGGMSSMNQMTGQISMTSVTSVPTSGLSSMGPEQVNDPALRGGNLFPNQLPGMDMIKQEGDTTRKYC

Compound | inhibition [1] | inhibition [2]
CN(C(=O)CCc1nnc(-c2ccc(-c3ccccc3)cc2)o1)C1CCOCC1 | -6.16% | 26.7%
Cc1c(C=O)n(C)n(-c2ccccc2)c1=O | -14.4% | 2.35%
Cc1cccnc1CN1CCN(C(=O)c2cc(COc3ccc4ncccc4c3)on2)CC1 | 8.23% | 15.3%
CC1CCCCC12NC(=O)N(CC(=O)Nc1ccc(OC(F)F)cc1)C2=O (configuration not stated) | -18.4% | -11.2%
O=C(NCc1ccc(Cl)c(Cl)c1)c1cc(C2CCCCN2C(=O)CCc2ccccc2)on1 (configuration not stated) | -6.3% | 12.6%
CCCCc1ccc(S(=O)(=O)N/N=C(/C)c2ccncc2)cc1 | 30.5% | 68.7% (active)
c1c2c(cc3sc(N4CCCCC4)nc13)OCCO2 | -48.9% | 7.6%
CCOC(=O)CSc1[nH]c2cc(OC)ccc2c1[N+](=O)[O-] | -31.1% | 3.3%
Cc1ccc2cccc(NS(=O)(=O)c3ccccc3)c2n1 | 75.5% (active) | -19.5%
COc1ccc(Nc2nc(C)nc3c2oc2ccccc23)c(OC)c1 | 2.99% | 4.48%
Cc1c(CCC(=O)N[C@@H](C)C(=O)O)c(=O)oc2c(C)c3oc4c(c3cc12)CCCC4 | 25% | 27.4%
NC(=O)CC(NC(=O)c1ccc(Br)cc1)c1ccc(N2CCCCCC2)c([N+](=O)[O-])c1 (configuration not stated) | 9.13% | 23.3%
COc1ccc(OC)c(NC(=O)CCCc2ccccc2)c1 | -5.12% | -20.9%
O=C(/C=C/c1cn(-c2ccccc2)nc1-c1cccnc1)c1ccco1 | 29.5% | 39.6%
NNC(=O)COc1ccc(C(F)(F)F)cc1 | -3.76% | 4.91%
Cc1nc([N+](=O)[O-])c(Br)n1Cc1ccccc1 | 3.69% | 11.9%
